Holding throughout (settings): mRNA level, 48 h; actives raise or lower the signal
Read-out in assay [1]: ABC Transporter (ABCC2), ABCC2 (gene 1244)
The experiment in a line: LTEA_HepaRG_ABCC2: Life Technologies and Expression Analysis (LTEA) Assay for ABC Transporter (ABCC2) using HepaRG (AID 2283464). Put shortly: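 After plating and 48 h culture, HepaRG medium is replaced with serum-free induction medium and chemicals are added (8 concentrations, max 100 uM, 0.5% DMSO) for 48 h. Total RNA then undergoes qRT-PCR for ABCC2 with housekeeping normalization.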

Read-out in assay [2]: Broad substrate specificity ATP-binding cassette transporter ABCG2 (Homo sapiens) (UniProt Q9UNQ0)
As to the kind of experiment: LTEA_HepaRG_ABCG2: Life Technologies and Expression Analysis (LTEA) Assay for ABC Transporter (ABCG2) using HepaRG (AID 2283465). The procedure, abridged: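 ABCG2 transcript was quantified by TaqMan qRT-PCR against three housekeeping genes in HepaRG cells. Cells were treated in duplicate for 48 h across an 8-point half-log series up to 100 uM, with 0.5% DMSO vehicle. Gain or loss versus DMSO was fit.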

Read-out in assay [3]: ATP-citrate lyase (ACLY), ACLY (gene 47)
The experiment in a line: LTEA_HepaRG_ACLY: Life Technologies and Expression Analysis (LTEA) Assay for ATP-citrate lyase (ACLY) using HepaRG (AID 2283466). Put shortly: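 ACLY mRNA quantified by qRT-PCR on Fluidigm arrays against three housekeeping genes, after 48 h chemical treatment of HepaRG cells (top concentration 100 uM, half-log steps, 0.5% DMSO vehicle). Up- or down-regulation fitted relative to DMSO.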

Read-out in assay [4]: Peroxisomal acyl-coenzyme A oxidase 1 (ACOX1) gene, ACOX1 (gene 51)
As to the kind of experiment: LTEA_HepaRG_ACOX1: Life Technologies and Expression Analysis (LTEA) Assay for Peroxisomal acyl-coenzyme A oxidase 1 (ACOX1) gene using HepaRG (AID 2283467). Put shortly:
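ACOX1 transcript levels were quantified by TaqMan qRT-PCR against three housekeeping genes after 48 h chemical exposure of differentiated human HepaRG cells. Exposure used eight half-log steps topping at 100 uM, 0.5% DMSO vehicle, in duplicate. Bidirectional curve fits were made relative to DMSO.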

Read-out in assay [5]: Alkaline Phosphatase, Placental (ALPP) gene, ALPP (gene 250)
The experiment in a line: LTEA_HepaRG_ALPP: Life Technologies and Expression Analysis (LTEA) Assay for Alkaline Phosphatase, Placental (ALPP) gene using HepaRG (AID 2283468).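 On AC50: differentiated human HepaRG liver cells in serum-free induction medium.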 Put shortly:
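Using human liver HepaRG cells, chemicals are tested in duplicate over 48 h at half-log concentrations topping at 100 uM; phenobarbital 1 mM serves as induction control. ALPP mRNA change by qRT-PCR, bidirectional fit against vehicle.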

Read-out in assay [6]: Bcl-2 (BAX) gene, BAX (gene 581)
The experiment in a line: LTEA_HepaRG_BAX: Life Technologies and Expression Analysis (LTEA) Assay for Bcl-2 (BAX) gene using HepaRG (AID 2283470). Put shortly: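 qRT-PCR read-out of BAX mRNA, normalized to three housekeeping genes, after 48 h chemical exposure of human HepaRG cells in serum-free induction medium; eight-point half-log series, top 100 uM, 0.5% DMSO vehicle; bidirectional fit versus DMSO.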

Read-out in assay [7]: adenosine kinase (ADK) gene, ADK (gene 132)
The experiment in a line: LTEA_HepaRG_ADK: Life Technologies and Expression Analysis (LTEA) Assay for adenosine kinase (ADK) gene using HepaRG (AID 2283471). The procedure, abridged: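 Following 48 h exposure of HepaRG cells in 0.5% DMSO (top concentration 100 uM, duplicate wells), ADK mRNA induction or suppression was measured by qRT-PCR, normalised to ACTB/GAPDH/POLR2A, and fitted bidirectionally relative to vehicle.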

Read-out in assay [8]: Alpha-fetoprotein (AFP) gene, AFP (gene 174)
The experiment in a line: LTEA_HepaRG_AFP: Life Technologies and Expression Analysis (LTEA) Assay for Alpha-fetoprotein (AFP) gene using HepaRG (AID 2283472). Put shortly: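 qRT-PCR (Fluidigm TaqMan) readout of AFP transcript, normalized to three housekeeping genes, fitted bidirectionally against 0.5% DMSO baseline. HepaRG cells received chemicals for 48 h in serum-free induction medium, top concentration 100 uM, half-log steps.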

Read-out in a further assay: BCL2L11 (gene 10018)
As to the kind of experiment: LTEA_HepaRG_BCL2L11: Life Technologies and Expression Analysis (LTEA) Assay for Bcl-2 (BCL2L11) gene using HepaRG (AID 2283473). Put shortly: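 Human hepatic HepaRG cultures are treated 48 h with test chemicals (maximum 100 uM, 0.5% DMSO vehicle). Expression of BCL2L11 is measured by qRT-PCR against ACTB, GAPDH and POLR2A, with activity in either direction scored relative to vehicle.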

Read-out in assay [9]: Apolipoprotein A-V (APOA5) gene, APOA5 (gene 116519)
As to the kind of experiment: LTEA_HepaRG_APOA5: Life Technologies and Expression Analysis (LTEA) Assay for Apolipoprotein A-V (APOA5) gene using HepaRG (AID 2283474). The procedure, abridged:
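Concentration-response of APOA5 expression in HepaRG: eight half-log doses to 100 uM, 48 h, qRT-PCR normalized to ACTB/GAPDH/POLR2A, bidirectional fitting with 0.5% DMSO as baseline.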

Read-out in assay [10]: Bcl-2 (BID) gene, BID (gene 637)
As to the kind of experiment: LTEA_HepaRG_BID: Life Technologies and Expression Analysis (LTEA) Assay for Bcl-2 (BID) gene using HepaRG (AID 2283476). Put shortly: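 HepaRG, 48 h exposure, 8-pt half-log series, top 100 uM, 0.5% DMSO vehicle, duplicates. Readout: BID mRNA by TaqMan qRT-PCR; housekeeping-normalized; bidirectional curve fit vs DMSO baseline.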

Read-out in a further assay: Caspase-3 (Homo sapiens) (UniProt P42574)
As to the kind of experiment: LTEA_HepaRG_CASP3: Life Technologies and Expression Analysis (LTEA) Assay for cysteine-aspartic acid protease (CASP3) using HepaRG (AID 2283477). The procedure, abridged: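 Transcript-level assay: CASP3 mRNA in human HepaRG after 48 h treatment, eight half-log concentrations from 100 uM in 0.5% DMSO, quantified by qRT-PCR.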

Read-out in assay [11]: Cytochrome P450 (CYP24A1), CYP24A1 (gene 1591)
The experiment in a line: LTEA_HepaRG_CYP24A1: Life Technologies and Expression Analysis (LTEA) Assay for Cytochrome P450 (CYP24A1) using HepaRG (AID 2283478). The procedure, abridged:
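Gene expression of CYP24A1 by TaqMan qRT-PCR in HepaRG after 48 h treatment, highest concentration 100 uM; activity fitted in both directions relative to DMSO vehicle.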

Read-out in assay [12]: Cytochrome P450 (CYP1A2), CYP1A2 (gene 1544)
As to the kind of experiment: LTEA_HepaRG_CYP1A2: Life Technologies and Expression Analysis (LTEA) Assay for Cytochrome P450 (CYP1A2) using HepaRG (AID 2283479). Put shortly:
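In duplicate wells, HepaRG cultures maintained in 0.5% DMSO were treated 48 h across an 8-point, half-log series topping at 100 uM; phenobarbital (1 mM) served as induction control. Expression was read by qRT-PCR.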

Read-out in assay [13]: cysteine-aspartic acid protease (CASP8), CASP8 (gene 841)
As to the kind of experiment: LTEA_HepaRG_CASP8: Life Technologies and Expression Analysis (LTEA) Assay for cysteine-aspartic acid protease (CASP8) using HepaRG (AID 2283480). The procedure, abridged: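 CASP8 transcript measured by TaqMan qRT-PCR with ACTB/GAPDH/POLR2A normalization, after 48 h chemical exposure of HepaRG cells in serum-free induction medium. Eight concentrations, top 100 uM, half-log steps, 0.5% DMSO vehicle; fits in both directions versus DMSO.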

Read-out in assay [14]: Cytochrome P450 2C19 (Homo sapiens) (UniProt P33261)
The experiment in a line: LTEA_HepaRG_CYP2C19: Life Technologies and Expression Analysis (LTEA) Assay for CYP2C19 using HepaRG (AID 2283482). Put shortly:
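Endpoint: CYP2C19 mRNA change, bidirectional fit vs 0.5% DMSO. Cells: HepaRG, 48 h exposure, eight-point series topping at 100 uM. Quantitation: qRT-PCR normalized to ACTB, GAPDH, POLR2A.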

Read-out in another assay: CYP2C8 (gene 1558)
As to the kind of experiment: LTEA_HepaRG_CYP2C8: Life Technologies and Expression Analysis (LTEA) Assay for CYP2C8 using HepaRG (AID 2283483). The procedure, abridged: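 CYP2C8 expression measured by TaqMan qRT-PCR and normalized to three housekeeping genes. HepaRG cultures were treated for 48 h with an eight-point half-log series topping at 100 uM, vehicle 0.5% DMSO, duplicates; fitted both directions against DMSO.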

Read-out in assay [15]: Cytochrome P450 (CYP2B6), CYP2B6 (gene 1555)
As to the kind of experiment: LTEA_HepaRG_CYP2B6: Life Technologies and Expression Analysis (LTEA) Assay for Cytochrome P450 (CYP2B6) using HepaRG (AID 2283481). Put shortly:
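Human HepaRG, 48 h dosing, 0.5% DMSO vehicle, top dose 100 uM. CYP2B6 transcript by qRT-PCR, housekeeping-normalized, bidirectional curve fit.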

Read-out in assay [16]: Bcl-2 (BAD) gene, BAD (gene 572)
The experiment in a line: LTEA_HepaRG_BAD: Life Technologies and Expression Analysis (LTEA) Assay for Bcl-2 (BAD) gene using HepaRG (AID 2283469). Put shortly:
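Read-out: qRT-PCR of BAD mRNA, normalized to three housekeeping genes. Human HepaRG cultures got 48 h chemical exposure in 0.5% DMSO, duplicate eight-point half-log series topping at 100 uM. Gain or loss of signal fitted versus DMSO vehicle.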

Read-out in assay [17]: Apoptosis regulator Bcl-2 (Homo sapiens) (UniProt P10415)
As to the kind of experiment: LTEA_HepaRG_BCL2: Life Technologies and Expression Analysis (LTEA) Assay for Bcl-2 gene using HepaRG (AID 2283475). Put shortly:
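qRT-PCR read-out (Fluidigm TaqMan) of BCL2 transcript, normalised to three housekeeping genes, after 48 h chemical exposure of HepaRG cells; 8-point half-log series, top 100 uM, 0.5% DMSO vehicle. Gain or loss of signal fitted relative to DMSO baseline.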

Active and inactive are the calls of the source. How the source made its calls: active means hit-call score of the fitted dose curve at least 0.9, where 1 is the maximum; inactive means score below 0.9.

Chain of Broad substrate specificity ATP-binding cassette transporter ABCG2 (Homo sapiens) (Q9UNQ0 whole entry, looked up): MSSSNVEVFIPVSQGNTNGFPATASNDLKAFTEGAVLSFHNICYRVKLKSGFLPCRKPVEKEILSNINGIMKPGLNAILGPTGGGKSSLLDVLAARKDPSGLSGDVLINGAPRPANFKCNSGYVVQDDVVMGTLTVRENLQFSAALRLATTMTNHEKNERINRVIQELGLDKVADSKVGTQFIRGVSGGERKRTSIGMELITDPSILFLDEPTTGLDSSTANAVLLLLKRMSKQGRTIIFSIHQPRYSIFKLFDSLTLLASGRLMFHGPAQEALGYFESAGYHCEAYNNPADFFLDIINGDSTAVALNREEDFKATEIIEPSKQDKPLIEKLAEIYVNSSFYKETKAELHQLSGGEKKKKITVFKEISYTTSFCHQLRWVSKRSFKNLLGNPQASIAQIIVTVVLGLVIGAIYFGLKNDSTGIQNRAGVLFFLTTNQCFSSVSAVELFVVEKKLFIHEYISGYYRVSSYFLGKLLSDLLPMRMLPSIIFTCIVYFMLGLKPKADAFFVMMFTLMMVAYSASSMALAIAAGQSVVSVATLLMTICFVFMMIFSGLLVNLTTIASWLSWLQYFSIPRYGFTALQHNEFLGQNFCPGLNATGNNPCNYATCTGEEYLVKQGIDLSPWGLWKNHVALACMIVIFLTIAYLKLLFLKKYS
Chain of Cytochrome P450 2C19 (Homo sapiens) (P33261 whole entry, looked up): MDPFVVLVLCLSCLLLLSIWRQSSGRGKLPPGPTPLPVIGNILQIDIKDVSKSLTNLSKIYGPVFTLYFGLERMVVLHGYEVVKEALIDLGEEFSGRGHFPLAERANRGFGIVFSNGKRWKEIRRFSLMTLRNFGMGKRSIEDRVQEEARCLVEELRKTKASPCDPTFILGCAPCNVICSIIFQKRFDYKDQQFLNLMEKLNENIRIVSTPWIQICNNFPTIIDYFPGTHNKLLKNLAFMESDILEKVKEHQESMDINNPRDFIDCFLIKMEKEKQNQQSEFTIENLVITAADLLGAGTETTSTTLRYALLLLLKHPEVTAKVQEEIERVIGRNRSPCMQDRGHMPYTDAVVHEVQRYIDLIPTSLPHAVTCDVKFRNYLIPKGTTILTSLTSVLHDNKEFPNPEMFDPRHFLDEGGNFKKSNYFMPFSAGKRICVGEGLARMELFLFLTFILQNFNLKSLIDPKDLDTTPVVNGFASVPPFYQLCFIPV
Chain of Caspase-3 (Homo sapiens) (P42574 whole entry, looked up): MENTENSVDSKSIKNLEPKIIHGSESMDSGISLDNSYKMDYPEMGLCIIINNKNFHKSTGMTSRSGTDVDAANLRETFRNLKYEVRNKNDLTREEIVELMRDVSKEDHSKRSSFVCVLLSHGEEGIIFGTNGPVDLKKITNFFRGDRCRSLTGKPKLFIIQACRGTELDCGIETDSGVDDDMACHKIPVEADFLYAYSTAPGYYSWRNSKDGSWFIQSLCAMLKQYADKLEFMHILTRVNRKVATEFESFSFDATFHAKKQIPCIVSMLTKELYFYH
Chain of Apoptosis regulator Bcl-2 (Homo sapiens) (P10415 whole entry, looked up): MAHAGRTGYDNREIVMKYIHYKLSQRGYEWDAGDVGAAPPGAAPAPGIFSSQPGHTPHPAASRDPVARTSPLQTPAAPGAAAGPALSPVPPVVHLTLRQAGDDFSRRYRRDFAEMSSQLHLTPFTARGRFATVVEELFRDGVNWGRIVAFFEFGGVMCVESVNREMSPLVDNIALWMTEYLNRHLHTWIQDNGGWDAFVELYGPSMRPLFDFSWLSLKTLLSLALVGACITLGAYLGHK

Regarding `N#CC(Br)(Br)C(N)=O`, the result in [1], in [2], in assay [3], in assay [4], in [5] and in assay [6] was inactive. In addition, the outcome (in assay [7]; in assay [8]; with BCL2L11 (gene 10018); in assay [9]; in [10]; in the assay with Caspase-3 (Homo sapiens)) was inactive. Moreover, the compound was called inactive (in assay [11]; in assay [12]; in [13]; in [14]; with CYP2C8 (gene 1558)).
For the compound `CCC[CH2][Sn]([Cl])([CH2]CCC)[CH2]CCC`, the AC50 (usually the concentration giving half of the maximal activity seen) is 3.8 µM (active) in assay [1]; 1.49 µM (active) in assay [2]; 3.11 µM (active) in [4]; 3.79 µM (active) in assay [5]; 1.72 µM (active) in assay [6]; 0.59 µM (active) in [8]. In addition, the AC50 is 11.7 µM (active) with BCL2L11 (gene 10018); 2.03 µM (active) in assay [9]; 1.58 µM (active) in assay [12]; 2.53 µM (active) in assay [15]; 1.37 µM (active) in [14]; 2.42 µM (active) with CYP2C8 (gene 1558). Also, the compound was called inactive (in [3]; in [7]; in assay [10]; in the assay with Caspase-3 (Homo sapiens); in assay [11]; in assay [13]).
In the case of `Clc1ccc(C(c2ccc(Cl)cc2)C(Cl)(Cl)Cl)cc1`, the AC50 in assay [1] was 4.19 µM (active); in assay [2], 0.788 µM (active); in [8], 50 µM (active); in assay [9], 50 µM (active); in assay [14] it was 2.78 µM (active); with CYP2C8 (gene 1558) it was 12.5 µM (active). The call (in assay [3]; in assay [4]; in assay [5]; in [6]; in assay [7]; with BCL2L11 (gene 10018)) was inactive. The call (in assay [10]; with Caspase-3 (Homo sapiens); in assay [12]; in assay [13]) was inactive.
On to `CCC(C)c1ccc(O)cc1` (stereo not drawn), for which the call in [1], in assay [2], in assay [3], in [4], in assay [5] and in [6] was inactive. Further, the outcome (in assay [7]; in [8]; with BCL2L11 (gene 10018); in assay [9]; in assay [10]; in the assay with Caspase-3 (Homo sapiens)) was inactive. Also, the compound was called inactive (in assay [12]; in assay [13]; in assay [15]; in assay [14]; in the assay with CYP2C8 (gene 1558)).
For `ClC1=C(Cl)[C@]2(Cl)[C@H]3[C@H]([C@@H]4C=C[C@H]3C4)[C@@]1(Cl)C2(Cl)Cl`, the AC50 in assay [2] was 9.92 µM (active); in [8], 50 µM (active); in assay [14] it was 3.63 µM (active); in the assay with CYP2C8 (gene 1558), 1.45 µM (active). Besides, the call in assay [3], in [4], in assay [5], in assay [16], in assay [6] and in assay [7] was inactive. For the same compound, the compound was called inactive (with BCL2L11 (gene 10018); in assay [9]; in assay [17]; in assay [10]; with Caspase-3 (Homo sapiens); in assay [11]). Moreover, the compound was called inactive in assay [12] and in [13].
As for `Oc1ccccc1Cl`, the compound was called inactive in assay [1], in [2], in assay [3], in assay [4], in [5] and in assay [6]. The outcome (in assay [7]; in [8]; with BCL2L11 (gene 10018); in assay [9]; in [10]; with Caspase-3 (Homo sapiens)) was inactive. For the same compound, the call (in assay [11]; in assay [12]; in assay [13]; in [14]; with CYP2C8 (gene 1558)) was inactive.

(Values after PubChem BioAssay (EPA / NIEHS).)
